Binding signal data for one sequence are collected here from paper PMC7862700, “An all-to-all approach to the identification of sequence-specific readers for epigenetic DNA modifications on cytosine”.

Common to all, as to assay: DAPPL (digital affinity profiling via proximity ligation, sequencing); 10 mM Tris-HCl pH 7.5, 50 mM NaCl, 1 mM DTT, 4% glycerol, room temperature, 30 min; GST-TFs on glutathione beads, 16-mer random dsDNA library, 0.1% formaldehyde crosslink after washing; high values mean tight binding
The target in one test is T1, FEV (Homo sapiens, UniProt Q99581 1-238).
T1 sequence: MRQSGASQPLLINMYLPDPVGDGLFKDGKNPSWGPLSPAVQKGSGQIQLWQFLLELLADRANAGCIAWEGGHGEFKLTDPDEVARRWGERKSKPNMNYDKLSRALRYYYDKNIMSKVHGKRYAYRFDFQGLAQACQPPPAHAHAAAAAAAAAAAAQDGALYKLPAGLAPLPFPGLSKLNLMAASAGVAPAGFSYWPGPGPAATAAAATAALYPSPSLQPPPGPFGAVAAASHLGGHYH
As to conditions: protein: recombinant; tags: N-terminal GST; dsDNA, one strand shown. An outline of the steps: (§1)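 Binding signal is defined as a hexamer's read frequency for one factor over its frequency for the tag-only sample. To obtain reads, GST-fused human transcription factors were expressed in yeast, captured on glutathione beads, barcoded with DNA and pooled with that sample. Pools met 200 nmole of a 16-mer random double-stranded DNA library in Tris/NaCl/DTT/glycerol buffer for 30 min at room temperature before washing, 0.1% formaldehyde crosslinking, proximity ligation (BsaI/T4 ligase, 1 h, 37 °C), PCR and Illumina NextSeq500 sequencing.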

The target of the next test is ETV5 (Homo sapiens, UniProt P41161 1-510). The settings on record: protein: recombinant; tags: N-terminal GST; dsDNA, one strand shown. An outline of the steps:
as §1

Another test addresses HSF1 (Homo sapiens, UniProt Q00613 1-529). As to conditions: protein: recombinant; tags: N-terminal GST; chain copies: 3; dsDNA, one strand shown. An outline of the steps:
as §1

A further test concerns the target T2, SPIC (Homo sapiens, UniProt Q8N5J4 1-248).
T2 sequence: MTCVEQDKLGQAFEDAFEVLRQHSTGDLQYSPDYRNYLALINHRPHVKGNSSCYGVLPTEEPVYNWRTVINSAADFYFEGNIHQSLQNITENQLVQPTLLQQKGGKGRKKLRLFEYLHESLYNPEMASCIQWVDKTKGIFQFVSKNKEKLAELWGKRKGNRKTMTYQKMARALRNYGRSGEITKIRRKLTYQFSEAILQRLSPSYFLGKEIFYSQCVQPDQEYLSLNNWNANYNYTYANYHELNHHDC
As to conditions: protein: recombinant; tags: N-terminal GST; dsDNA, one strand shown. The method, boiled down: as §1

The target of another test is ELF4 (Homo sapiens, UniProt Q99607 1-663). The settings on record: protein: recombinant; tags: N-terminal GST; dsDNA, one strand shown. An outline of the steps:
as §1

The target of the next test is T3, ELK4 (Homo sapiens, UniProt P28324-2 1-405).
T3 sequence: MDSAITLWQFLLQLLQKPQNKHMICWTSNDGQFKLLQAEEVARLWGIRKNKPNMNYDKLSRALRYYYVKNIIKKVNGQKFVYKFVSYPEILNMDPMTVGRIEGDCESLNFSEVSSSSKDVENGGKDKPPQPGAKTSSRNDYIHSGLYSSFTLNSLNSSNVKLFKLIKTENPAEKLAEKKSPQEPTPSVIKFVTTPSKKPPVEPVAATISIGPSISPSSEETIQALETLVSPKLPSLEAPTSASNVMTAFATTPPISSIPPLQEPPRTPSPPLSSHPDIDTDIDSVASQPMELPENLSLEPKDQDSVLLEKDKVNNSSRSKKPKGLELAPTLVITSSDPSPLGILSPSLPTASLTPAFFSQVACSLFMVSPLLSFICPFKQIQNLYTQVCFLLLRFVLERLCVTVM
As to conditions: protein: recombinant; tags: N-terminal GST; dsDNA, one strand shown. An outline of the steps: as §1

For a further test, the target named is T4, ETV2 (Homo sapiens, UniProt O00321 1-342).
T4 sequence: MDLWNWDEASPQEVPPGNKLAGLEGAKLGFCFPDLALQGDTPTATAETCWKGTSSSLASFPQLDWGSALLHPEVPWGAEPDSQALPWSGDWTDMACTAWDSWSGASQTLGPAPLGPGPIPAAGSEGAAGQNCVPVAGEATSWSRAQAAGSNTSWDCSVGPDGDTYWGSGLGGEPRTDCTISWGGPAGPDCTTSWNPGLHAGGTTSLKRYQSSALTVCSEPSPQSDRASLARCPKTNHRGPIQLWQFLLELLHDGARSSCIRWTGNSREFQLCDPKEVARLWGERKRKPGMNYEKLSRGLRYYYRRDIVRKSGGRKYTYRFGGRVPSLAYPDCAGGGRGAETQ
The settings on record: protein: recombinant; tags: N-terminal GST; dsDNA, one strand shown. The method, boiled down:
as §1

The target in a further test is T5, ELF3 (Homo sapiens, UniProt P78545 1-371).
T5 sequence: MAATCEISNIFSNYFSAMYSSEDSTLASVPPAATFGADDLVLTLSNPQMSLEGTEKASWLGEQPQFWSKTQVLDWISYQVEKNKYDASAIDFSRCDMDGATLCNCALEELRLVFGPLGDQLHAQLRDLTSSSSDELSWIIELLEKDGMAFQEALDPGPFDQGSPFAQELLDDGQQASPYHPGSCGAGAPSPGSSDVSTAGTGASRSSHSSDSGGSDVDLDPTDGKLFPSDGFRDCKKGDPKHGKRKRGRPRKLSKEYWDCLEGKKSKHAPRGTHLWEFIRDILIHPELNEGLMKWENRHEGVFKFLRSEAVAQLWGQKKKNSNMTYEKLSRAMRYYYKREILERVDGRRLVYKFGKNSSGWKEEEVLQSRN
As to conditions: protein: recombinant; tags: N-terminal GST; dsDNA, one strand shown. An outline of the steps: as §1

The target in a further test is CRX (Homo sapiens, UniProt O43186 1-299). The settings on record: protein: recombinant; tags: N-terminal GST; dsDNA, one strand shown. The method, boiled down:
as §1

The next test addresses ETV1 (Homo sapiens, UniProt P50549 1-477). The settings on record: protein: recombinant; tags: N-terminal GST; dsDNA, one strand shown. An outline of the steps:
as §1

Another test has as its target T6, ERF (Homo sapiens, UniProt P50548 1-548).
T6 sequence: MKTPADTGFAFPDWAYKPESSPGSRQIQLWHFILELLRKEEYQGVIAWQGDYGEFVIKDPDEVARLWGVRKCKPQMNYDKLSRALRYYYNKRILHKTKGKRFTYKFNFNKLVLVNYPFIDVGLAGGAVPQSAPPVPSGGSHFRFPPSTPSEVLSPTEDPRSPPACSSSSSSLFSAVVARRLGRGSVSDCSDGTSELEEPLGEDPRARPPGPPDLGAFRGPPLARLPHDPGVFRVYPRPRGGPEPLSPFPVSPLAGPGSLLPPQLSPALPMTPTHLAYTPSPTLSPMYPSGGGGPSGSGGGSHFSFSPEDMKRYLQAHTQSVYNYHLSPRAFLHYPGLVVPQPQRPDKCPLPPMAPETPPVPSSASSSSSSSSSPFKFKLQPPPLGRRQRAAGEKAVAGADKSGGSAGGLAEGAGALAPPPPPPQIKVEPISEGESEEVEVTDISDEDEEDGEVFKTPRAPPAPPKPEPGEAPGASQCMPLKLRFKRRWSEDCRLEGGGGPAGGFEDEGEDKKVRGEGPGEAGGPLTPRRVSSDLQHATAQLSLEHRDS
As to conditions: protein: recombinant; tags: N-terminal GST; dsDNA, one strand shown. The method, boiled down: as §1

A further test deals with T7, ETV3L (Homo sapiens, UniProt Q6ZN32 1-361).
T7 sequence: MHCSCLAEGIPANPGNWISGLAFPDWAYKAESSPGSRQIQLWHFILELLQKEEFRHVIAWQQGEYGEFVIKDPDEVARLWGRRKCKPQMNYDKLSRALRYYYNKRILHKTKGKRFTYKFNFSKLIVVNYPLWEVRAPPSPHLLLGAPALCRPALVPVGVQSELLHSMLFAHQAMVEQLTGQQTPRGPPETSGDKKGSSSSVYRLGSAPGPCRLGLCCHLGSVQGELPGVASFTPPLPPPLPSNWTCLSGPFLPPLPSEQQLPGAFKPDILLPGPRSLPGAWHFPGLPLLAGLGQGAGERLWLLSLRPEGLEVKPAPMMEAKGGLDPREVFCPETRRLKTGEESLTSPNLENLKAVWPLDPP
As to conditions: protein: recombinant; tags: N-terminal GST; dsDNA, one strand shown. An outline of the steps: as §1

A further test has as its target T8, ETS2 (Homo sapiens, UniProt P15036 1-469).
T8 sequence: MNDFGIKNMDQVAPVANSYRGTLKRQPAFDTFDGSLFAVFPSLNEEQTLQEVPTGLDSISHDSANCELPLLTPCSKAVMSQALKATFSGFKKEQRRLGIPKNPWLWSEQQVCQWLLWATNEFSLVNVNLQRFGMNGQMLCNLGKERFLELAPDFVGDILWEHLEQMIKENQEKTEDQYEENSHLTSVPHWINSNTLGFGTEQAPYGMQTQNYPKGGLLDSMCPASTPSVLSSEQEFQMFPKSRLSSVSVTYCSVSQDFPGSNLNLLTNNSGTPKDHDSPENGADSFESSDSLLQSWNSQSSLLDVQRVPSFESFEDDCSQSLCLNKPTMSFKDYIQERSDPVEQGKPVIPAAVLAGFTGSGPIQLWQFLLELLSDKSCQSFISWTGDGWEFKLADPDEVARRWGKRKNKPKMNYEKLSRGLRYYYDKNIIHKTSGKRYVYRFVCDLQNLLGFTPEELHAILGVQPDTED
As to conditions: protein: recombinant; tags: N-terminal GST; dsDNA, one strand shown. The method, boiled down: as §1

For a further test, the target named is T9, SPDEF (Homo sapiens, UniProt O95238 1-335).
T9 sequence: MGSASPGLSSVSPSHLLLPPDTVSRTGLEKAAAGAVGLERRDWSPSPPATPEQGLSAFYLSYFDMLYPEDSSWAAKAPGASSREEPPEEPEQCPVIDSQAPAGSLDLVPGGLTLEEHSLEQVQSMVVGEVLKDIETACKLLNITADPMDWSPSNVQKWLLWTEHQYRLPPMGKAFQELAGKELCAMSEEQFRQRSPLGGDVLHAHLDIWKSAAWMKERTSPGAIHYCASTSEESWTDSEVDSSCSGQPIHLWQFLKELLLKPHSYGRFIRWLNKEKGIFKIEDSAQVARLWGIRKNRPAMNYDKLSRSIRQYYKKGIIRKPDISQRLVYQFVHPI
As to conditions: protein: recombinant; tags: N-terminal GST; dsDNA, one strand shown. The method, boiled down:
as §1

Another test addresses T10, ETV7 (Homo sapiens, UniProt Q9Y603 1-341).
T10 sequence: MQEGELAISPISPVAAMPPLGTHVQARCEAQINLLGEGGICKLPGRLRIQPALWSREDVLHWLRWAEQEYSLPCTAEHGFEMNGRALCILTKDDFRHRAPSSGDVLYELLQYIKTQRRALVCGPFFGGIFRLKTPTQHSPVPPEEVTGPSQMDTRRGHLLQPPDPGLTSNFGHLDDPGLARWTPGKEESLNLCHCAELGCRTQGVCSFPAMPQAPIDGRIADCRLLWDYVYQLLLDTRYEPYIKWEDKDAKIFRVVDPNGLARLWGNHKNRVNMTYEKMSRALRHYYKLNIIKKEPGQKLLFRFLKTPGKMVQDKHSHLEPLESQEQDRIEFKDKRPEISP
As to conditions: protein: recombinant; tags: N-terminal GST; dsDNA, one strand shown. An outline of the steps: as §1

The target in another test is T11, ELF5 (Homo sapiens, UniProt Q9UKW6-2 1-255).
T11 sequence: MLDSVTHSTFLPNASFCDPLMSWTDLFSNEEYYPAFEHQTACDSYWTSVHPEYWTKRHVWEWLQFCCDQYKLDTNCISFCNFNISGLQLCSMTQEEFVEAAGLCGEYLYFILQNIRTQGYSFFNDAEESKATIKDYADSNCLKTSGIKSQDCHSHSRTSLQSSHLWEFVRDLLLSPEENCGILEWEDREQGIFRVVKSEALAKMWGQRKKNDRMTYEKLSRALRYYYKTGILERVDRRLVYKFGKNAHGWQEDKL
The settings on record: protein: recombinant; tags: N-terminal GST; dsDNA, one strand shown. The method, boiled down:
as §1

The next test concerns the target T12, ETV3 (Homo sapiens, UniProt P41162-2 1-143).
T12 sequence: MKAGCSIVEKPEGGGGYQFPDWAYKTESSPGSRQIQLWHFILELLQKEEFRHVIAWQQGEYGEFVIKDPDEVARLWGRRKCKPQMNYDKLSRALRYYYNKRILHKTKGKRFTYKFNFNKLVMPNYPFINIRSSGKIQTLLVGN
The settings on record: protein: recombinant; tags: N-terminal GST; dsDNA, one strand shown. The method, boiled down:
as §1

For a further test, the target named is ETV6 (Homo sapiens, UniProt P41212 1-452). As to conditions: protein: recombinant; tags: N-terminal GST; dsDNA, one strand shown. An outline of the steps:
as §1

Sequence of ELF4 (Q99607 whole entry): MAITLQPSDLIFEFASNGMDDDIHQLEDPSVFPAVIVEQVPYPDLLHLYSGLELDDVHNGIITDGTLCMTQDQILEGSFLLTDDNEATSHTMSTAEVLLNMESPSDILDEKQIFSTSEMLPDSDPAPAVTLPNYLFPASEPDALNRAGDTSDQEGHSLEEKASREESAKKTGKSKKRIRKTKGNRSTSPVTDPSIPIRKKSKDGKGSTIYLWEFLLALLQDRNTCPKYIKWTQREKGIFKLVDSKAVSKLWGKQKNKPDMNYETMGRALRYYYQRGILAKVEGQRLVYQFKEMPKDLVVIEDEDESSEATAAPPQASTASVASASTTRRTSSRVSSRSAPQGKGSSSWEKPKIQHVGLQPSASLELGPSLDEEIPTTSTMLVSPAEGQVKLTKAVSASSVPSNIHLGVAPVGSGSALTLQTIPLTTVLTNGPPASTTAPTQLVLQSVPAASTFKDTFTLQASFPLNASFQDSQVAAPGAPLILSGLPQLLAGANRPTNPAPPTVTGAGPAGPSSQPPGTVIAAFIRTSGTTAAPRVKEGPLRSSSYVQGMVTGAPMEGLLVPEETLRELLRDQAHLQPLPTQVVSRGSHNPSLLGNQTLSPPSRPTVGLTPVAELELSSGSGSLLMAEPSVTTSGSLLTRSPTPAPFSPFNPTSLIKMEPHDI
Sequence of ETV5 (P41161 whole entry): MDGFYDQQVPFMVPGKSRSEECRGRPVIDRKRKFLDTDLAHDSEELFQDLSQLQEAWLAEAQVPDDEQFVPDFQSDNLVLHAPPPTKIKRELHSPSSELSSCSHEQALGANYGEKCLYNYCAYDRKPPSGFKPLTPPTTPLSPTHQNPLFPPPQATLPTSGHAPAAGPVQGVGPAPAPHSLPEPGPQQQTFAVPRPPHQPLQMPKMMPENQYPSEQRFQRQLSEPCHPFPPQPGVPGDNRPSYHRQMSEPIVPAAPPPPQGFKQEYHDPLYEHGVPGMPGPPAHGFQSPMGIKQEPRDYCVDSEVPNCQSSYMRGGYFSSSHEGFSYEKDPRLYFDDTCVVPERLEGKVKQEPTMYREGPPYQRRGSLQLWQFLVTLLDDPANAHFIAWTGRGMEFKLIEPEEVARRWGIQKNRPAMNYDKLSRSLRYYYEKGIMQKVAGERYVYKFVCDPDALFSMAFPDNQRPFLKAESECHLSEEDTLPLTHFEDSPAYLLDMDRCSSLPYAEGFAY
Sequence of ETV1 (P50549 whole entry): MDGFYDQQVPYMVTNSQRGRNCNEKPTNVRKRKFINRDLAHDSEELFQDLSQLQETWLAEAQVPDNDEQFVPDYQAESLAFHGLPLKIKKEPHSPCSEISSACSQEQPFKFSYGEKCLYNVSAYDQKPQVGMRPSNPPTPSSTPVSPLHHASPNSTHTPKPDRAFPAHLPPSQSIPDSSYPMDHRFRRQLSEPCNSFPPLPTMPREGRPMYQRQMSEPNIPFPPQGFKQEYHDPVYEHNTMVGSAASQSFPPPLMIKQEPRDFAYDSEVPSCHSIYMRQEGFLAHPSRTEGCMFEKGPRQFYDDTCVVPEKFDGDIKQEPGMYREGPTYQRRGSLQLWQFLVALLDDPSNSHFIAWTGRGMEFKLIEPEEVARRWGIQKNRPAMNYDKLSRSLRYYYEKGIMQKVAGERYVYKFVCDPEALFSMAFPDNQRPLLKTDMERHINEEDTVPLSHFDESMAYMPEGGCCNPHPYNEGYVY
Sequence of CRX (O43186 whole entry): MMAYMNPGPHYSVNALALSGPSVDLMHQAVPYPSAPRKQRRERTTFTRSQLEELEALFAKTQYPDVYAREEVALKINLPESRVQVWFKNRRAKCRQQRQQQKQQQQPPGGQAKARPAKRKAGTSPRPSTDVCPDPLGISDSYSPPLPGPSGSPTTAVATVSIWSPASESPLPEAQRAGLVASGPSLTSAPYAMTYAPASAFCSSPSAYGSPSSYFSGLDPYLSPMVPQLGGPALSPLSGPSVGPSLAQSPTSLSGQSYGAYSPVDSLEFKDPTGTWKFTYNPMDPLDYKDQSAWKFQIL
Sequence of HSF1 (Q00613 whole entry): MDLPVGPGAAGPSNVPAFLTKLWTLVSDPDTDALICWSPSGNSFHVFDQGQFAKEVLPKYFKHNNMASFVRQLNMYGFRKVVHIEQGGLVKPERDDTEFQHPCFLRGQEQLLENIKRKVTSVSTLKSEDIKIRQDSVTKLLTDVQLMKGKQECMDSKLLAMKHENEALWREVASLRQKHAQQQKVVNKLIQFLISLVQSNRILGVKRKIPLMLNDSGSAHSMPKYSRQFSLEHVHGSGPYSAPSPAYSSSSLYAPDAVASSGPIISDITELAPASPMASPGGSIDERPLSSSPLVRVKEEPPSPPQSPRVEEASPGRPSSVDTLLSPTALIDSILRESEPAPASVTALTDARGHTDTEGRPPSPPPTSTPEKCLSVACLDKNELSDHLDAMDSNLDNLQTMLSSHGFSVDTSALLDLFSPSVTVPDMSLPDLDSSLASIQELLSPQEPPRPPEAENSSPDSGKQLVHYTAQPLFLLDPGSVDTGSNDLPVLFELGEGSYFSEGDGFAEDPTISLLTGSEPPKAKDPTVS
Sequence of ETV6 (P41212 whole entry): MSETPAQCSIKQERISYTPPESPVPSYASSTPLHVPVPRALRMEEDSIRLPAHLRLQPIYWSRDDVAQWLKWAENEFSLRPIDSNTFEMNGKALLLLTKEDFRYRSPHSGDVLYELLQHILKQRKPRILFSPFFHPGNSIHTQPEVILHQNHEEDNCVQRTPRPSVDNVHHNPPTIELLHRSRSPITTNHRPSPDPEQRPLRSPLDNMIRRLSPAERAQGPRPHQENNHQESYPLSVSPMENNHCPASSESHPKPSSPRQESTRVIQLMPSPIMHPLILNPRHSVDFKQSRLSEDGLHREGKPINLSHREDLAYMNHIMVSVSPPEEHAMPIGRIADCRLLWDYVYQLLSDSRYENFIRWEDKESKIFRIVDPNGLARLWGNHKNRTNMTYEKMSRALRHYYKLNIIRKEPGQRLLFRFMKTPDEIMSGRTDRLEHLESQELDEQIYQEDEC

Turning to GCTTCG, the binding signal in the test with FEV was 1.26 fold enrichment (6-mer frequency, TF over GST control); with ETV5, 1.29 fold enrichment (6-mer frequency, TF over GST control); in the test with HSF1 it was 1.6 fold enrichment (6-mer frequency, TF over GST control); with SPIC, 1.17 fold enrichment (6-mer frequency, TF over GST control); in the test with ELF4, 1.26 fold enrichment (6-mer frequency, TF over GST control); with ELK4 it was 1.38 fold enrichment (6-mer frequency, TF over GST control). Further, the binding signal with ETV2 is 1.33 fold enrichment (6-mer frequency, TF over GST control); in the test with ELF3, 1.47 fold enrichment (6-mer frequency, TF over GST control); in the test with CRX, 1.25 fold enrichment (6-mer frequency, TF over GST control); with ETV1, 1.29 fold enrichment (6-mer frequency, TF over GST control); in the test with ERF, 1.56 fold enrichment (6-mer frequency, TF over GST control); with ETV3L, 1.31 fold enrichment (6-mer frequency, TF over GST control). The binding signal with ETS2 was 1.32 fold enrichment (6-mer frequency, TF over GST control); with SPDEF it was 1.35 fold enrichment (6-mer frequency, TF over GST control); with ETV7 it was 1.44 fold enrichment (6-mer frequency, TF over GST control); with ELF5, 1.3 fold enrichment (6-mer frequency, TF over GST control); with ETV3 it was 1.37 fold enrichment (6-mer frequency, TF over GST control); with ETV6, 1.29 fold enrichment (6-mer frequency, TF over GST control).
